The nature of experiment [1]: Quantitative High-Throughput drug screen in 47 multiple myeloma cell lines against the NCATS MIPE library collection: KMS12PE_JCRB cell viability assay (AID 1918972). Also: nearly all actives have a fitted effect of over 30% in size. As to viability: series mostly up to about 46 µM. Put shortly:
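Myeloma cells (500 per well) were exposed to MIPE 4.0 compounds by pin transfer and incubated 48 hours at 37C, 5% CO2. Viability was read as ATP by CellTiter-Glo luminescence, normalised to DMSO (100%) and media-only (0%) wells.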

A short description of experiment [2]: Quantitative High-Throughput drug screen in 47 multiple myeloma cell lines against the NCATS MIPE library collection: KMS26_JCRB cell viability assay (AID 1918975). Also: nearly all actives have a fitted effect of over 45% in size. Put shortly:
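Inhibition of cell viability is measured here. Each line was plated at 500 cells per well, treated with MIPE 4.0 drugs, kept 48 hours at 37C, then assayed for ATP content by CellTiter-Glo luminescence.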

Experiment [3] is described as follows: Quantitative High-Throughput drug screen in 47 multiple myeloma cell lines against the NCATS MIPE library collection: MOLP8_DSMZ cell viability assay (AID 1918977). Also: nearly all actives have a fitted effect of over 45% in size. Put shortly: (§1)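 Myeloma cells (500/well) treated with MIPE 4.0 compounds for 48 h at 37 °C, 5% CO2. Viability read as ATP via CellTiter-Glo luminescence after 5 min at RT; DMSO-only wells = 100%, media-only = 0% viability.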

Experiment [4] can be described thus: Quantitative High-Throughput drug screen in 47 multiple myeloma cell lines against the NCATS MIPE library collection: OCIMY1_PLB cell viability assay (AID 1918979). Also: nearly all actives have a fitted effect of over 35% in size. As to viability: series mostly up to about 46 µM. Put shortly: as §1
The nature of experiment [5]: Quantitative High-Throughput drug screen in 47 multiple myeloma cell lines against the NCATS MIPE library collection: MM1S_ATCC cell viability assay (AID 1918980). Also: nearly all actives have a fitted effect of over 45% in size. Put shortly: as §1
The nature of experiment [6]: Quantitative High-Throughput drug screen in 47 multiple myeloma cell lines against the NCATS MIPE library collection: MM1R_ATCC cell viability assay (AID 1918981). Also: nearly all actives have a fitted effect of over 35% in size. Put shortly:
as §1

Experiment [7] is described as follows: Quantitative High-Throughput drug screen in 47 multiple myeloma cell lines against the NCATS MIPE library collection: LP1_DSMZ cell viability assay (AID 1918982). Also: nearly all actives have a fitted effect of over 35% in size. Put shortly:
as §1

Experiment [8] in a line: Quantitative High-Throughput drug screen in 47 multiple myeloma cell lines against the NCATS MIPE library collection: KMS28PE_JCRB cell viability assay (AID 1918983). Also: nearly all actives have a fitted effect of over 35% in size. Put shortly:
as §1

Experiment [9] is described as follows: Quantitative High-Throughput drug screen in 47 multiple myeloma cell lines against the NCATS MIPE library collection: KMS34_JCRB cell viability assay (AID 1918985). Also: nearly all actives have a fitted effect of over 40% in size. Put shortly:
as §1

The nature of experiment [10]: Quantitative High-Throughput drug screen in 47 multiple myeloma cell lines against the NCATS MIPE library collection: OCIMY5_PLB cell viability assay (AID 1918988). Also: nearly all actives have a fitted effect of over 65% in size. Put shortly: as §1
Experiment [11] is described as follows: Quantitative High-Throughput drug screen in 47 multiple myeloma cell lines against the NCATS MIPE library collection: SKMM1_PLB cell viability assay (AID 1919863). Also: nearly all actives have a fitted effect of over 35% in size. As to viability: series mostly up to about 46 µM. To be noted: SKMM1 myeloma viability, CellTiter-Glo ATP, 48 h; viability: active compounds read low. Put shortly: as §1
Experiment [12] can be described thus: Quantitative High-Throughput drug screen in 47 multiple myeloma cell lines against the NCATS MIPE library collection: U266_ATCC cell viability assay (AID 1919864). Also: nearly all actives have a fitted effect of over 35% in size. Put shortly: as §1
The nature of experiment [13]: Quantitative High-Throughput drug screen in 47 multiple myeloma cell lines against the NCATS MIPE library collection: XG6_PLB cell viability assay (AID 1919865). Also: nearly all actives have a fitted effect of over 40% in size. Put shortly:
as §1

Experiment [14] is described as follows: Quantitative High-Throughput drug screen in 47 multiple myeloma cell lines against the NCATS MIPE library collection: NCIH929_DSMZ cell viability assay (AID 1918978). Also: nearly all actives have a fitted effect of over 35% in size. Put shortly: as §1
Experiment [15] can be described thus: Quantitative High-Throughput drug screen in 47 multiple myeloma cell lines against the NCATS MIPE library collection: L363_DSMZ cell viability assay (AID 1918984). Also: nearly all actives have a fitted effect of over 40% in size. Put shortly:
as §1

A short description of experiment [16]: Quantitative High-Throughput drug screen in 47 multiple myeloma cell lines against the NCATS MIPE library collection: MMM1_PLB cell viability assay (AID 1918976). Also: nearly all actives have a fitted effect of over 35% in size. Put shortly: as §1
The nature of experiment [17]: Quantitative High-Throughput drug screen in 47 multiple myeloma cell lines against the NCATS MIPE library collection: OPM1_PLB cell viability assay (AID 1918989). Also: nearly all actives have a fitted effect of over 40% in size. Put shortly:
as §1

The nature of experiment [18]: Quantitative High-Throughput drug screen in 47 multiple myeloma cell lines against the NCATS MIPE library collection: OCIMY7_PLB cell viability assay (AID 1918987). Also: nearly all actives have a fitted effect of over 65% in size. Put shortly: as §1

Inconclusive results are not listed. Unmarked numbers belong to inactive results. Activity calls are given as the source filed them. Calls follow the shape of the dose curve; as a rule, active = well fitted curve in the direction sought with a large enough effect; inconclusive = small, poorly fitted or top-dose-only effect, or another doubt; inactive = no such curve, though single readings can be large; an effect the other way counts as inactive or inconclusive.
Potency is read from the fitted curve at half-maximal effect.

In the case of `c1ccc2c(CN3CCNCC3)cccc2c1`, the Potency entry in experiment [1], in experiment [2], in experiment [3], in experiment [4], in [5] and in [6] was “inactive” in each case. For the same compound, the Potency result in [7], in [8], in experiment [9], in experiment [10], in [12] and in [13] was “inactive” throughout. For the same compound, in [11], the viability was 106%.
`CC1(N2CCC(n3c([C@@H]4CCCNC4)nc4ccccc43)CC2)CCCCCCC1`: the Potency in [1] was 7.43 µM (active); in [14] it was 11.8 µM (active); in experiment [4], 20.9 µM (active); in [5] it was 4.69 µM (active); in experiment [6], 14.8 µM (active); in experiment [7], 23.5 µM (active). In addition, the results for the Potency in experiment [15], in experiment [12] and in experiment [13] were 6.62 µM (active), 5.26 µM (active) and 9.35 µM (active), respectively. Further, the Potency entry in experiment [8] is “inactive”.
For `COc1ccc2c(c1)[C@]13CCCCC1C(C2)N(C)CC3` (stereo not given in full), the Potency result in experiment [1], in experiment [16], in experiment [3], in experiment [14], in [4] and in experiment [6] was “inactive” in each case. Besides, the Potency entry in experiment [7], in [8], in [15], in [9], in experiment [10] and in experiment [17] was “inactive” each time. The Potency entry in [12] and in [13] was “inactive” in each case. In [11], the viability was 120%.
In the case of `C[C@]12CCC(=O)C(O)=C1CC[C@@H]1[C@H]3CCC(=O)[C@@]3(C)CC[C@@H]12`, the Potency result in experiment [1], in [2], in [4], in experiment [7], in [9] and in [13] was “inactive” throughout. For the same compound, the Potency was 2.35 µM (active) in experiment [16] and 18.7 µM (active) in experiment [10].
Consider `CC[C@@H](C(N)=O)N1CCCC1=O`, for which the Potency entry in [1], in experiment [3], in [4], in experiment [7] and in experiment [12] was “inactive” in each case. For the same compound, in experiment [17], the Potency is 26.4 µM (active).
`CC(C)(O)C(=O)Nc1ccc([N+](=O)[O-])c(C(F)(F)F)c1`: the Potency in experiment [1] was 23.5 µM (active); in experiment [5] it was 9.35 µM (active); in [18], 7.43 µM (active); in experiment [17] it was 20.9 µM (active); in experiment [12], 18.7 µM (active); in experiment [13], 3.32 µM (active). Also, the Potency result in [3], in experiment [4], in experiment [6], in experiment [8] and in experiment [9] was “inactive” throughout.
As to `CCc1c(C(=O)C(N)=O)c2c(OCC(=O)O)cccc2n1Cc1ccccc1`, the Potency entry in [1], in [2], in experiment [4], in experiment [5], in experiment [6] and in experiment [7] was “inactive” each time. For the same compound, the Potency entry in experiment [9], in experiment [18], in experiment [10], in experiment [17], in [12] and in [13] was “inactive” throughout. Moreover, the Potency in experiment [8] is 7.43 µM (active).
On to `C[C@]12COC(=O)C[C@@H]1CC[C@@H]1[C@H]2CC[C@@]2(C)[C@H]1CC[C@]2(C)O`, for which the Potency result in [1], in experiment [2], in experiment [14], in [4], in [5] and in [6] was “inactive” each time. For the same compound, the Potency result in experiment [8], in experiment [15], in experiment [10] and in experiment [12] was “inactive” throughout.
For `N=c1c2c(-c3ccccc3)c(-c3ccccc3)n(Cc3ccccc3)c2ncn1C1CCC(O)CC1` (stereo not given), the Potency in [1] was 2.64 µM (active); in experiment [2], 26.4 µM (active); in experiment [16], 18.7 µM (active); in [14], 1.32 µM (active); in experiment [5], 5.26 µM (active); in experiment [6], 18.7 µM (active). For the same compound, the Potency in experiment [7] is 23.5 µM (active); in experiment [8] it was 11.8 µM (active); in experiment [15] it was 5.26 µM (active); in experiment [9], 13.2 µM (active); in experiment [18], 0.132 µM (active); in experiment [10], 11.8 µM (active). Moreover, the Potency in experiment [17] is 3.32 µM (active); in experiment [11], 16.6 µM (active); in [12], 4.69 µM (active); in experiment [13] it was 6.62 µM (active).
As for `CCCN1CCO[C@@H]2c3cc(O)ccc3OC[C@@H]21`, the Potency entry in experiment [1], in experiment [14], in experiment [4], in experiment [8] and in [12] was “inactive” each time. In addition, the Potency is 16.6 µM (active) in [16], 14.8 µM (active) in experiment [5], 20.9 µM (active) in [7] and 18.7 µM (active) in experiment [10].
Turning to `C=C[C@@H]1CN2CCC1C[C@H]2[C@H](O)c1ccnc2ccccc12` (stereo not given in full), the Potency was 6.62 µM (active) in experiment [1]; 7.43 µM (active) in [16]; 18.7 µM (active) in experiment [5]; 26.4 µM (active) in [6]; 10.5 µM (active) in experiment [7]; 14.8 µM (active) in [8]. Besides, the Potency in [11] and in experiment [12] was 20.9 µM (active) throughout. Besides, the Potency entry in experiment [2] and in [4] was “inactive” in each case.
`CCN1CCN(C(=O)Cc2ccc(Nc3ncc(F)c(Nc4ccc(C(=O)Nc5ccccc5Cl)cc4)n3)cc2)CC1`: the Potency is 1.05 µM (active) in experiment [1]; 8.33 µM (active) in experiment [2]; 7.43 µM (active) in [3]; 2.64 µM (active) in experiment [14]; 7.43 µM (active) in experiment [4]; 5.9 µM (active) in experiment [5]. For the same compound, the Potency was 5.9 µM (active) in experiment [6]; 8.33 µM (active) in experiment [7]; 14.8 µM (active) in experiment [8]; 1.87 µM (active) in experiment [15]; 4.18 µM (active) in experiment [9]; 0.526 µM (active) in experiment [18]. Further, the Potency in experiment [10] is 2.64 µM (active); in [17], 5.26 µM (active); in experiment [12] it was 7.43 µM (active); in experiment [13], 0.743 µM (active).
For the compound `COc1ccc(CC2NCCc3cc(OC)c(OC)cc32)cc1OC` (stereo not given), the Potency result in experiment [1], in [2], in experiment [3], in experiment [7], in [8] and in [17] was “inactive” throughout. For the same compound, the Potency entry in [12] was “inactive”. Moreover, the viability in experiment [11] is 129%.
Regarding `Cc1c(C(=O)c2cccc3ccccc23)c2cccc3c2n1[C@H](CN1CCOCC1)CO3`, the Potency is 7.43 µM (active) in experiment [1]; 23.5 µM (active) in [2]; 23.5 µM (active) in experiment [16]; 23.5 µM (active) in experiment [14]; 26.4 µM (active) in experiment [8]; 3.72 µM (active) in [15]. Moreover, the Potency in experiment [9] was 23.5 µM (active); in experiment [18], 13.2 µM (active); in experiment [10], 23.5 µM (active); in [12], 18.7 µM (active).
